Drawing on PubChem BioAssay (NCI), this text covers growth for 32 compounds.

Each structure is given as a SMILES string. This is part of a sample that, as a whole, favours compounds with a hit. Of some 83,000 tested, about 20% had one in any assay.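 Cell lines were cultured in 96-well plates, exposed to a single compound concentration, and assessed for percent growth 48 hours later.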 Active and inactive are the calls of the source. Rule for the calls: active = growth percent below 10; inactive = the rest.

For the experiment, the system named is SK-MEL-5 melanoma. Description: NCI-60 one-dose screen, 48 h (100 = growth as untreated, 0 = no growth, -100 = all killed). Conditions: 10 µM unless noted.
As for `C=C(C)[C@@H]1CC[C@]2(C(=O)OC)CC[C@]3(C)[C@H](CC[C@@H]4[C@@]5(C)C/C(=C/c6cccc(I)c6)C(=O)C(C)(C)[C@@H]5CC[C@]43C)[C@@H]12`, the growth is 99% (inactive). On to `N#Cc1c(-c2ccc(Cl)cc2)nc(NN=Cc2ccco2)nc1N1CCOCC1`, for which the growth was 80.9% (inactive). For the compound `C=CC(=O)Nc1cccc(Nc2nc(SC)nc(-c3cccc([N+](=O)[O-])c3)c2C#N)c1`, the growth is 55.2% (inactive). Regarding `COc1ccc(/C=C/C(=O)c2ccc(O)c(CN3CCN(c4cc5c(cc4F)c(=O)c(C(=O)O)cn5C4CC4)CC3)c2)cc1`, the growth is -23% (active). As for `COc1cc2nc(N3CCCC3)nc(Nc3ccccc3)c2cc1OC`, the growth is -97.8% (active). For the compound `COc1cccc(-c2nc3sccn3c2-c2ccnc(NCCNS(=O)(=O)c3ccccc3)c2)c1`, the growth was -39.3% (active). As to `COc1cc(/C=C/C(=O)c2c(C)oc3nc[nH]c(=O)c23)cc(OC)c1OC`, the growth is 89.9% (inactive). On to `C=C(C)[C@@H]1CC[C@]2(C(=O)OC)CC[C@]3(C)[C@H](CC[C@@H]4[C@@]5(C)C/C(=C/c6ccc(OC)cc6)C(=O)C(C)(C)[C@@H]5CC[C@]43C)[C@@H]12`, for which the growth is 95.8% (inactive).

Take `O=S(=O)(Nc1ccc(I)cc1F)c1ccc(-c2cnc(C3CC3)o2)cc1`: the growth is 62.8% (inactive).

Consider `COc1cc2nc(N3CCCC3)nc(NCCc3ccccc3)c2cc1OC`, for which the growth was 90.3% (inactive).

In the case of `COc1ccc(Nc2nc(SC)nc(-c3cccc([N+](=O)[O-])c3)c2C#N)cc1`, the growth is 70.9% (inactive). The figure for `COc1cc(CNc2oc(-c3ccccc3)c(-c3ccccc3)c2C#N)cc(CN2CCN(C)CC2)c1O` is 49.8% (inactive). For the compound `COc1ccc(-c2nc3ccc(-c4nc5ccc(N6CCN(c7ccncc7)CC6)cc5[nH]4)cc3[nH]2)cc1OC`, the growth was 14.1% (inactive). The result for `O=C1/C(=C/c2cn(-c3ccccc3)nc2-c2ccccc2)SC(=S)N1CCc1ccccc1` reads 101% (inactive).

`CCCN1CCN(c2ccc3nc(-c4ccc5nc(-c6ccc(OCC)cc6)[nH]c5c4)[nH]c3c2)CC1`: the growth is 28.9% (inactive).

As for `COc1cccc(-c2nc3sccn3c2-c2ccnc(NCCCNS(=O)(=O)c3cccc(F)c3)c2)c1`, the growth was -31.2% (active). `Cn1c(=O)c2c(nc3n(-c4ccc(Cl)cc4Cl)c(Sc4nc(-c5ccccc5)c(C#N)c(=O)[nH]4)cn23)n(C)c1=O`: the growth is 90.4% (inactive). The figure for `O=C(/C=C/c1ccccc1)c1ccc(O)c(CN2CCN(c3cc4c(cc3F)c(=O)c(C(=O)O)cn4C3CC3)CC2)c1` is -42.1% (active); for `C=CC(=O)Nc1cccc(-c2nc(SC)nc(Nc3ccccc3OC)c2C#N)c1` it is 66.7% (inactive). In the case of `COc1cccc(-c2nc3sccn3c2-c2ccnc(NCCNS(=O)(=O)c3ccc(F)cc3)c2)c1`, the growth was -53.1% (active). As for `COc1cc2nc(N3CCCC3)nc(NCc3ccccc3)c2cc1OC`, the growth was 67.8% (inactive). The result for `N#Cc1c(-c2ccc(Cl)cc2)nc(N/N=C/c2cccc(Br)c2)nc1N1CCOCC1` reads 85.6% (inactive); that for `CSc1nc(-c2cccc(NC(=O)CCl)c2)c(C#N)c(=O)n1C`, 79.4% (inactive). As to `C=CC(=O)Nc1cccc(-c2nc(SC)nc(NCCc3ccc(OC)c(OC)c3)c2C#N)c1`, the growth is -29.2% (active). The figure for `O=C(/C=C/c1cccc([N+](=O)[O-])c1)c1ccc(O)c(CN2CCN(c3cc4c(cc3F)c(=O)c(C(=O)O)cn4C3CC3)CC2)c1` is 46.1% (inactive); for `COc1cc(/C=C/C(=O)c2ccc(O)c(CN3CCN(c4cc5c(cc4F)c(=O)c(C(=O)O)cn5C4CC4)CC3)c2)cc(OC)c1OC` it is 64% (inactive); for `CC(C)(O)c1cn(CCCCN2C(=O)C(=O)c3ccccc32)nn1` it is 99.7% (inactive). As to `COC(=O)[C@]12CCC(C)(C)C[C@H]1[C@H]1C(=O)C[C@@H]3[C@@]4(C)c5c([nH]c6ccccc6c5=O)C(C)(C)[C@@H]4CC[C@@]3(C)[C@]1(C)CC2`, the growth is 12.4% (inactive). Regarding `N=C(N)c1ccc(-c2ccc(-c3ccc4ccccc4c3)s2)s1`, the growth was 84.4% (inactive).

Consider `C=CC(=O)Nc1cccc(-c2nc(SC)nc(NCCN3CCOCC3)c2C#N)c1`, for which the growth was 94.9% (inactive). The result for `COc1cc(C=Nc2oc(-c3ccccc3)c(-c3ccccc3)c2C#N)cc(CN2CCCCC2)c1O` reads 98.4% (inactive); that for `CC1=NN(c2nc(-c3ccc(Cl)cc3)c(C#N)c(N3CCOCC3)n2)C(=O)C1`, 94.3% (inactive).
